Data reported in PubChem BioAssay AID1006 (Sanford-Burnham Center for Chemical Genomics, 2008).
The campaign covered roughly 200,000 compounds. About 3,000 (1.5%) were called active. This excerpt belongs to a sample that is enriched for actives. A number with no mark means an inactive call.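 The calls were made as follows: active = inhibition above about 50% when tested at 10 µM (limit read from the data); inactive = the rest.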

What follows are compounds tested against Luciferin 4-monooxygenase (Photinus pyralis) (UniProt P08659) (assay: firefly luciferase enzyme inhibitors, primary screen, artefact control for luciferase-based inhibitor screens, biochemical, luminescence, ATPLite (AID 1006)). Settings: 10 min, at 10 µM, stronger effect = higher value.
Sequence of Luciferin 4-monooxygenase (Photinus pyralis) (P08659 whole entry, looked up): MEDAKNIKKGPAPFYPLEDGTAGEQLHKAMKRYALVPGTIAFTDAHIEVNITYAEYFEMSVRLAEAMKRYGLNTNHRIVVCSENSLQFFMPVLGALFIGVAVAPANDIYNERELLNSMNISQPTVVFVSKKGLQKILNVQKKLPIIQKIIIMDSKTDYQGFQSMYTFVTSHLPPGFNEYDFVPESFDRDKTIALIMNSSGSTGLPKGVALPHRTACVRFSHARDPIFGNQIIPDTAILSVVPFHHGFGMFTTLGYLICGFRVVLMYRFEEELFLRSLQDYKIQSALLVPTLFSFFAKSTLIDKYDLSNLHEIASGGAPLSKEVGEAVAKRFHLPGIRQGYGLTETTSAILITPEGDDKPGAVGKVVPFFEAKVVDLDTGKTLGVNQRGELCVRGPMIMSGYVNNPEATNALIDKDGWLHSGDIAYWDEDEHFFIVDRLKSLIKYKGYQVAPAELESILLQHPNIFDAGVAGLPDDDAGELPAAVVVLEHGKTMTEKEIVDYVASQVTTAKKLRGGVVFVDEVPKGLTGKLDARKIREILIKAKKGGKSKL

**Q.** For `CN(c1nc2ccccc2n2c(-c3ccco3)nnc12)S(=O)(=O)c1ccccc1`, which inhibition is on record?
**A.** The inhibition was -2.9%.

**Q.** With `O=C(Oc1cccnc1)c1cc2ccccc2oc1=O` as the compound, how does the inhibition read?
**A.** The inhibition was -6.1%.

**Q.** How did the inhibition turn out when `COc1cc(SC)ccc1C(=O)Nc1cc(C)ccn1` was run?
**A.** The inhibition was 80.7% (active).

**Q.** With `COC(=O)NNC(=O)C1CCC(C)CC1` (stereo not drawn) as the compound, how does the inhibition read?
**A.** Its inhibition is -4.8%.

**Q.** Which inhibition does the source give for `CCS(=O)(=O)c1ccc(C(=O)NC)c(Cl)c1Cl` here?
**A.** Its inhibition is -3.5%.

**Q.** Which inhibition does the source give for `Cc1nn(Cc2ccc(Cl)cc2)c(Cl)c1/C=N/NC(=O)c1cccnc1` here?
**A.** The inhibition was -5.5%.

**Q.** How did the inhibition turn out when `CCc1nnc(NC(=O)c2cccs2)s1` was run?
**A.** The inhibition was 6.9%.

**Q.** `OCCNCCOc1ccc(Cl)c(Cl)c1` was tested. Which inhibition did it give?
**A.** The inhibition was 0.7%.

**Q.** For `O=C1OC(/C=C/c2ccccc2)=NC/1=C/c1ccco1`, which inhibition is on record?
**A.** The inhibition was 53.5% (active).

**Q.** With `CCc1ccc(OCC(=O)OCC(=O)c2c(N)n(C)c(=O)n(C)c2=O)cc1` as the compound, how does the inhibition read?
**A.** Its inhibition is -11.1%.

**Q.** `Cc1cccc(C(=O)c2cccc(C)c2)c1` was tested. Which inhibition did it give?
**A.** The inhibition was -6.1%.

**Q.** `Cc1cc(NC(C)C)n2c(nc3ccccc32)c1C#N` was tested. Which inhibition did it give?
**A.** The inhibition was -2%.

**Q.** With `Cc1ccc(C2=N/C(=C\c3ccc(OS(=O)(=O)c4ccc(C)cc4)cc3)C(=O)O2)cc1` as the compound, how does the inhibition read?
**A.** The inhibition was -8.9%.

**Q.** `Cc1ccc2cc(CN(c3ccc(C)c(C)c3)S(C)(=O)=O)c(=O)[nH]c2c1` was tested. Which inhibition did it give?
**A.** The inhibition was -3.5%.

**Q.** With `Cn1c(=NC(=O)CSCC(=O)N2CCOCC2)sc2ccccc21` as the compound, how does the inhibition read?
**A.** Its inhibition is -1.3%.

**Q.** Which inhibition does the source give for `COc1ccc(-c2csc(-c3cccs3)n2)cc1OC` here?
**A.** Its inhibition is 19.9%.

**Q.** For `Cc1ccc(SCCC(=O)NC(C(C)C)C(C)C)cc1`, which inhibition is on record?
**A.** Its inhibition is -8.1%.

**Q.** For `Cc1nn(C)cc1/C=N/NC(=O)c1sc2ccccc2c1Cl`, which inhibition is on record?
**A.** The inhibition was 11.2%.

**Q.** How did the inhibition turn out when `O=C1N=C(N2CCCC2)S/C1=C\c1cccc(Br)c1` was run?
**A.** Its inhibition is -4.4%.

**Q.** Which inhibition does the source give for `COc1cc(SC)ccc1C(=O)Nc1nc(C)cs1` here?
**A.** The inhibition was 97.7% (active).

**Q.** Which inhibition does the source give for `O=c1oc(/C=C/c2ccccc2)nc2ccccc12` here?
**A.** The inhibition was 80.5% (active).

**Q.** Which inhibition does the source give for `Cc1ccc(NC(=O)c2cccs2)cc1S(=O)(=O)N(C)C` here?
**A.** The inhibition was 15.2%.

**Q.** `COc1ccc2nc(Nc3nc(-c4cc5ccccc5oc4=O)cs3)sc2c1` was tested. Which inhibition did it give?
**A.** The inhibition was 40.7%.

**Q.** `CSc1nc2ccc(NC(=O)c3c(F)cccc3F)cc2s1` was tested. Which inhibition did it give?
**A.** The inhibition was 12.4%.

**Q.** With `COc1ccc(-c2cn3ccsc3n2)cc1` as the compound, how does the inhibition read?
**A.** Its inhibition is 81.3% (active).

**Q.** For `O=C(NCc1ccco1)c1cccn2c(=O)c3c4c(sc3nc12)CCCC4`, which inhibition is on record?
**A.** Its inhibition is -5.5%.

**Q.** For `CC(=O)Nc1ccc(-c2csc(NC(=O)Nc3ccccc3)n2)cc1`, which inhibition is on record?
**A.** The inhibition was -0.4%.

**Q.** With `COc1cccc(/C=N/NC(=O)c2[nH]nc3c2CCc2ccccc2-3)c1O` as the compound, how does the inhibition read?
**A.** The inhibition was 28.9%.
